Measured values published in PubChem BioAssay (Tox21).
Unmarked numbers belong to inactive results. Active and inactive are the calls of the source. Calls come from the whole dose curve.

Assay: G protein-coupled receptor (GPCR) small molecule agonists, calcium flux assay: HEK293 wild type cell line counter screen (AID 1920065)
Summary of the method: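 Calcium-sensitive dye, loaded 1 h at 37 C into cells cultured 18 h, reports compound-evoked calcium release as fluorescence (Ex/Em 480/540), measured over 3 min. Agonist mode; 15-point titrations, triplicate.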
% is set by controls: 0 for no effect and ±100 for the full control effect.

SMILES	outcome	activation
CN(C)CCc1c[nH]c2ccc(CS(=O)(=O)N3CCCC3)cc12	inactive	
CCCCC(CC)CN (stereo not drawn)	inactive	
C=CC(C)(C)O	inactive	
CCCCC(=O)O[C@]1(C(=O)CO)[C@H](C)C[C@H]2[C@@H]3CCC4=CC(=O)C=C[C@]4(C)[C@@]3(F)[C@@H](O)C[C@@]21C	inactive	
CO[Si](CCC1CCC2OC2C1)(OC)OC (stereo not drawn)	inactive	
O=c1[nH]c(=O)c2[nH]c(=O)[nH]c2[nH]1		1.57% [at 5.23 µM]
Cc1ccc(=O)n(-c2ccccc2)c1	inactive	
Cc1cccc2nccnc12	inactive	
CCCCOC(=O)C(C)CC (stereo not drawn)	inactive	
COc1ccc(OC)c(OC)c1	inactive	
O=C(c1ccco1)N1CCNCC1	inactive	
CCc1ccc(O)c(OC)c1	inactive	
OCC(CBr)(CBr)CBr	inactive	
COc1ccc(C(=O)Nc2ccccc2)cc1[N+](=O)[O-]	inactive	
CC1(C)CC(N)CC(C)(C)N1	inactive	
CCCCC(CC)C(=O)OC(C)C (stereo not drawn)	inactive	
CN(C)CCn1nnnc1SCC1=C(C(=O)O)N2C(=O)[C@@H](NC(=O)Cc3csc(N)n3)[C@H]2SC1	inactive	
CO[Si](OC)(OC)OC	inactive	
Cn1nnc2c(C(N)=O)ncn2c1=O	inactive	
NCC(=O)CCC(=O)O	inactive	
CCCCCCCCCCOCC(O)CN (stereo not drawn)	inactive	
O=C1c2ccccc2C(=O)C1c1ccc(Br)cc1	inactive	

SMILES	outcome	activation
CCOC(CN1CCN(CC(C)C(=O)c2ccccc2)CC1)c1ccccc1 (stereo not drawn)		1.41% [at 11.8 µM]
CCc1cccc(C)c1	inactive	
O=C(O)c1ccccc1C(=O)Nc1ccc(S(=O)(=O)Nc2nccs2)cc1	inactive	
O=C(O)C(=O)Cc1c[nH]c2ccccc12	inactive	
Cc1c(N)cccc1[N+](=O)[O-]	inactive	
C=C(C)C(=O)OCCN(C)C	inactive	
CC1CCc2c(N3CCC(O)CC3)c(F)cc3c(=O)c(C(=O)O)cn1c23 (stereo not drawn)	inactive	
NC(=O)c1ccncc1	inactive	
Cc1ccccc1CCO	inactive	
NS(=O)(=O)c1ccc(Cl)c(S(N)(=O)=O)c1	inactive	
CC(C)OC(=O)C(C)N(C(=O)c1ccccc1)c1ccc(F)c(Cl)c1 (stereo not drawn)	inactive	
CCC(=O)C(=O)CC	inactive	
CCOC(=O)CC1(C)OCC(C)O1 (stereo not drawn)	inactive	
CCCCCCCCCCCC	inactive	
CCC(C(=O)OCCN1CCOC(c2ccccc2)C1C)c1ccccc1 (stereo not drawn)	inactive	
Cc1ccc2c(c1)c1c3n2CCNC3CCC1 (stereo not drawn)	inactive	
NCCS	inactive	
CCCc1ncc(C(=O)O)s1	inactive	
COCC(=O)Nc1c(I)c(C(=O)NCC(O)CO)c(I)c(C(=O)N(C)CC(O)CO)c1I (stereo not drawn)	inactive	
C=CCN1CCc2nc(N)sc2CC1	inactive	
Cc1ccc2ccccc2n1	inactive	
